The source of these data is PubChem BioAssay (Tox21).

Each structure is given as a SMILES string. Where “and” joins values, the source holds several entries; their conditions need not be identical. Equal entries are not always repeated. Results filed as inconclusive are left out. Entries that show only a call come without a potency. The source holds several records for some structures; these can differ, active in one and inactive in another. Calls of active or inactive are those of the source. Unless noted, calls come from the whole dose curve; as a rule, active = well fitted curve in the direction sought with a large enough effect in the repeat runs; inconclusive = weak or mixed curves; inactive = no such curve, though single readings can be large; an effect the other way counts as inactive or inconclusive.

Test system in one assay: not listed separately
In words: qHTS assay to identify small molecule antagonists of the thyroid receptor (TR) signaling pathway - cell viability counter screen (AID 743064). Note: nearly all actives have a fitted effect of over 50% in size. Note: potency is the fitted concentration of half-maximal effect. Conditions: GH3.TRE-Luc viability, CellTiter-Fluor, 24 h; series mostly up to 70.3 µM. Put shortly:
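CellTiter-Fluor readout, 30 min at 37 °C/5% CO2, following 23.5 h incubation of GH3.TRE-Luc cells with test compound and 1 nM T3 (final).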
(In qHTS, concentration-response curves come from the screen itself.)
As to `CCCCC(CC)COC(=O)CCCCC(=O)OCC(CC)CCCC` (centres undefined), the Potency result was “inactive”.

As to `O=C(O)CCCC[C@@H]1SC[C@@H]2NC(=O)N[C@@H]21`, the Potency result is “inactive”.

Regarding `CCc1cccc(C)c1N`, the Potency result was “inactive”.

With `CC(=O)CC(=O)Nc1ccccc1C`, the Potency entry is “inactive”.

With `O=C(O)c1cc(O)c(O)c(O)c1`, the Potency entry was “inactive and 55 µM (active)”.

As to `C=C(C)C(=O)O[C@H]1C[C@@H]2CC[C@@]1(C)C2(C)C`, the Potency result was “inactive”.

Regarding `CN(C)CCC(c1ccc(Cl)cc1)c1ccccn1` (centres undefined), the Potency was 24.4 µM (active) and 30.6 µM (active).

On to `C#CCN(C)Cc1ccccc1`, for which the Potency entry is “inactive”.

Take `Cc1ccc(N(C)C)cc1`: the Potency entry was “inactive”.

In the case of `O=C(O)c1ccccc1C(c1ccc(O)cc1)c1ccc(O)cc1`, the Potency entry is “inactive”.

Consider `Fc1ccc(Br)cc1`, for which the Potency entry is “inactive”.

As to `CCCCCCCCCCCCCCO`, the Potency result was “inactive”.

As to `O=[N+]([O-])c1ccc(/C=C/c2ccc([N+](=O)[O-])cc2S(=O)(=O)O)c(S(=O)(=O)O)c1`, the Potency entry was “inactive”.

Turning to `O=C=NCCCCCCN=C=O`, the Potency result is “inactive”.

Take `CC(c1cc2ccccc2s1)N(O)C(N)=O` (centres undefined): the Potency entry is “inactive”.

Consider `COS(C)(=O)=O`, for which the Potency result was “inactive”.

For the molecule `Cc1cccc(O)c1`, the Potency result was “inactive”.

`CN(C)CCCN`: the Potency result was “inactive”.

As to `CC(C)(N)CO`, the Potency entry was “inactive”.

In the case of `c1c[nH]cn1`, the Potency result is “inactive”.

With `CCCCCCCCCCCCS`, the Potency result was “inactive”.

`COc1cc(Cc2cnc(N)nc2N)cc(OC)c1OC`: the Potency entry was “inactive”.

On to `CCCCCCCCCC`, for which the Potency result is “inactive”.

Consider `CCN(CC)c1ccc(C(=O)c2ccccc2C(=O)O)c(O)c1`, for which the Potency result is “inactive”.

On to `FC(F)(F)c1ccc(Cl)c(Cl)c1`, for which the Potency entry is “inactive”.

For the molecule `CC[C@H](C)C(=O)O[C@H]1C[C@@H](C)C=C2C=C[C@H](C)[C@H](CC[C@@H]3C[C@@H](O)CC(=O)O3)[C@H]21`, the Potency was 62 µM (active) and 60.8 µM (active).

Regarding `CCCCN(CCCC)CCCC`, the Potency result was “inactive”.

Consider `CC(C)c1ccc(S(=O)(=O)O)cc1`, for which the Potency result is “inactive”.

As to `C=CCOC(=O)c1ccccc1C(=O)OCC=C`, the Potency entry was “inactive”.

Consider `CC(C)CC(=O)CC(C)C`, for which the Potency result was “inactive”.

In the case of `CN(C)CCC(c1ccccc1)c1ccccn1` (centres undefined), the Potency result is “inactive”.

For the molecule `c1ccc(OCCOc2ccccc2)cc1`, the Potency entry is “inactive”.

Regarding `CC(=O)c1ccccc1`, the Potency result was “inactive”.

For `O=C(OCCOCCOC(=O)c1ccccc1)c1ccccc1`, the Potency entry was “inactive”.

Turning to `C/C=C1/CC2C=CC1C2` (centres undefined), the Potency result is “inactive”.

As for `CCCCC(CC)COC(=O)CS` (centres undefined), the Potency result is “inactive”.

On to `CCCCCCOCCO`, for which the Potency entry was “inactive”.

For `OC[C@H]1O[C@@](CO)(O[C@H]2O[C@H](CO)[C@@H](O)[C@H](O)[C@H]2O)[C@@H](O)[C@@H]1O`, the Potency entry is “inactive”.

Test system in the next assay: not listed separately
Put plainly: qHTS assay to identify small molecule antagonists of the thyroid receptor (TR) signaling pathway (AID 743065). Note: nearly all actives have a fitted effect of over 55% in size. Note: potency is the fitted concentration of half-maximal effect. The following applies: GH3.TRE-Luc, T3-stimulated luciferase inhibition, 23.5 h; series mostly up to 70.3 µM. Put shortly: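 Antagonism measured as loss of luciferase signal in GH3 cells stably carrying a TRE-luciferase reporter, co-treated with compound and T3 (1 nM final) for 23.5 h at 37 C. Viability was read in the same well by CellTiter-Fluor.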
For the molecule `CCCCC(CC)COC(=O)CCCCC(=O)OCC(CC)CCCC` (centres undefined), the Potency result is “inactive”.

With `O=C(O)CCCC[C@@H]1SC[C@@H]2NC(=O)N[C@@H]21`, the Potency entry was “inactive”.

`CCc1cccc(C)c1N`: the Potency entry was “inactive”.

For `CC(=O)CC(=O)Nc1ccccc1C`, the Potency result is “inactive”.

For `O=C(O)c1cc(O)c(O)c(O)c1`, the Potency entry is “inactive”.

For the molecule `C=C(C)C(=O)O[C@H]1C[C@@H]2CC[C@@]1(C)C2(C)C`, the Potency result was “inactive”.

With `CN(C)CCC(c1ccc(Cl)cc1)c1ccccn1` (centres undefined), the Potency is 48.7 µM (active) and 48.6 µM (active).

As for `C#CCN(C)Cc1ccccc1`, the Potency result is “inactive”.

Take `Cc1ccc(N(C)C)cc1`: the Potency entry is “inactive”.

For `O=C(O)c1ccccc1C(c1ccc(O)cc1)c1ccc(O)cc1`, the Potency entry is “inactive”.

Take `Fc1ccc(Br)cc1`: the Potency result was “inactive”.

Take `CCCCCCCCCCCCCCO`: the Potency entry is “inactive”.

Take `O=[N+]([O-])c1ccc(/C=C/c2ccc([N+](=O)[O-])cc2S(=O)(=O)O)c(S(=O)(=O)O)c1`: the Potency result was “inactive”.

Regarding `O=C=NCCCCCCN=C=O`, the Potency result was “inactive”.

On to `CC(c1cc2ccccc2s1)N(O)C(N)=O` (centres undefined), for which the Potency entry is “inactive”.

For the molecule `COS(C)(=O)=O`, the Potency result is “inactive”.

As for `Cc1cccc(O)c1`, the Potency result is “inactive”.

Consider `CN(C)CCCN`, for which the Potency result is “inactive”.

On to `CC(C)(N)CO`, for which the Potency result was “inactive”.

Take `c1c[nH]cn1`: the Potency entry is “inactive”.

In the case of `CCCCCCCCCCCCS`, the Potency entry was “inactive”.

As for `COc1cc(Cc2cnc(N)nc2N)cc(OC)c1OC`, the Potency entry was “inactive”.

As for `CCCCCCCCCC`, the Potency result was “inactive”.

For `CCN(CC)c1ccc(C(=O)c2ccccc2C(=O)O)c(O)c1`, the Potency result is “inactive”.

As for `FC(F)(F)c1ccc(Cl)c(Cl)c1`, the Potency entry was “inactive”.

On to `CC[C@H](C)C(=O)O[C@H]1C[C@@H](C)C=C2C=C[C@H](C)[C@H](CC[C@@H]3C[C@@H](O)CC(=O)O3)[C@H]21`, for which the Potency is 62 µM (active) and 54.2 µM (active).

`CCCCN(CCCC)CCCC`: the Potency entry was “inactive”.

Turning to `CC(C)c1ccc(S(=O)(=O)O)cc1`, the Potency result was “inactive”.

On to `C=CCOC(=O)c1ccccc1C(=O)OCC=C`, for which the Potency result is “inactive”.

Take `CC(C)CC(=O)CC(C)C`: the Potency result was “inactive”.

Consider `CN(C)CCC(c1ccccc1)c1ccccn1` (centres undefined), for which the Potency result is “inactive”.

As to `c1ccc(OCCOc2ccccc2)cc1`, the Potency entry is “inactive”.

Take `CC(=O)c1ccccc1`: the Potency entry was “inactive”.

For `O=C(OCCOCCOC(=O)c1ccccc1)c1ccccc1`, the Potency result is “inactive”.

As to `C/C=C1/CC2C=CC1C2` (centres undefined), the Potency result was “inactive”.

Consider `CCCCC(CC)COC(=O)CS` (centres undefined), for which the Potency entry was “inactive”.

Take `CCCCCCOCCO`: the Potency entry was “inactive”.

As to `OC[C@H]1O[C@@](CO)(O[C@H]2O[C@H](CO)[C@@H](O)[C@H](O)[C@H]2O)[C@@H](O)[C@@H]1O`, the Potency entry was “inactive”.

Another assay has as its system thyroid hormone receptor (rat, GH3 cells). In words: qHTS assay to identify small molecule agonists of the thyroid receptor (TR) signaling pathway (AID 743066; calls by dose curve). The following applies: GH3.TRE-Luc cells, TR agonist luciferase, 24 h; series mostly up to 83.9 µM.
In the case of `CCCCC(CC)COC(=O)CCCCC(=O)OCC(CC)CCCC` (centres undefined), the Potency result is “inactive”.

Turning to `O=C(O)CCCC[C@@H]1SC[C@@H]2NC(=O)N[C@@H]21`, the Potency result is “inactive”.

Take `CCc1cccc(C)c1N`: the Potency result is “inactive”.

Turning to `CC(=O)CC(=O)Nc1ccccc1C`, the Potency entry was “inactive”.

For the molecule `O=C(O)c1cc(O)c(O)c(O)c1`, the Potency entry is “inactive”.

Turning to `C=C(C)C(=O)O[C@H]1C[C@@H]2CC[C@@]1(C)C2(C)C`, the Potency entry was “inactive”.

Regarding `CN(C)CCC(c1ccc(Cl)cc1)c1ccccn1` (centres undefined), the Potency result was “inactive”.

`C#CCN(C)Cc1ccccc1`: the Potency entry was “inactive”.

With `Cc1ccc(N(C)C)cc1`, the Potency entry was “inactive”.

With `O=C(O)c1ccccc1C(c1ccc(O)cc1)c1ccc(O)cc1`, the Potency entry was “inactive”.

In the case of `Fc1ccc(Br)cc1`, the Potency result is “inactive”.

Turning to `CCCCCCCCCCCCCCO`, the Potency entry is “inactive”.

With `O=[N+]([O-])c1ccc(/C=C/c2ccc([N+](=O)[O-])cc2S(=O)(=O)O)c(S(=O)(=O)O)c1`, the Potency entry was “inactive”.

Consider `O=C=NCCCCCCN=C=O`, for which the Potency entry is “inactive”.

`CC(c1cc2ccccc2s1)N(O)C(N)=O` (centres undefined): the Potency result is “inactive”.

As to `COS(C)(=O)=O`, the Potency entry was “inactive”.

`Cc1cccc(O)c1`: the Potency result was “inactive”.

With `CN(C)CCCN`, the Potency entry was “inactive”.

In the case of `CC(C)(N)CO`, the Potency entry is “inactive”.

On to `c1c[nH]cn1`, for which the Potency entry is “inactive”.

As for `CCCCCCCCCCCCS`, the Potency result is “inactive”.

`COc1cc(Cc2cnc(N)nc2N)cc(OC)c1OC`: the Potency entry was “inactive”.

Take `CCCCCCCCCC`: the Potency result is “inactive”.

Take `CCN(CC)c1ccc(C(=O)c2ccccc2C(=O)O)c(O)c1`: the Potency result was “inactive”.

With `FC(F)(F)c1ccc(Cl)c(Cl)c1`, the Potency entry was “inactive”.

Regarding `CC[C@H](C)C(=O)O[C@H]1C[C@@H](C)C=C2C=C[C@H](C)[C@H](CC[C@@H]3C[C@@H](O)CC(=O)O3)[C@H]21`, the Potency result was “inactive”.

On to `CCCCN(CCCC)CCCC`, for which the Potency entry is “inactive”.

On to `CC(C)c1ccc(S(=O)(=O)O)cc1`, for which the Potency result is “inactive”.

Consider `C=CCOC(=O)c1ccccc1C(=O)OCC=C`, for which the Potency result was “inactive”.

For `CC(C)CC(=O)CC(C)C`, the Potency result was “inactive”.

Take `CN(C)CCC(c1ccccc1)c1ccccn1` (centres undefined): the Potency entry was “inactive”.

On to `c1ccc(OCCOc2ccccc2)cc1`, for which the Potency result is “inactive”.

With `CC(=O)c1ccccc1`, the Potency entry was “inactive”.

On to `O=C(OCCOCCOC(=O)c1ccccc1)c1ccccc1`, for which the Potency entry was “inactive”.

Consider `C/C=C1/CC2C=CC1C2` (centres undefined), for which the Potency entry was “inactive”.

On to `CCCCC(CC)COC(=O)CS` (centres undefined), for which the Potency result is “inactive”.

As for `CCCCCCOCCO`, the Potency entry was “inactive”.

For the molecule `OC[C@H]1O[C@@](CO)(O[C@H]2O[C@H](CO)[C@@H](O)[C@H](O)[C@H]2O)[C@@H](O)[C@@H]1O`, the Potency entry is “inactive”.
